Consider 33 molecules from PubChem BioAssay (EPA / NIEHS).

The structures appear in SMILES notation. Results filed as inconclusive are left out. The source made the active and inactive calls. The calls were made as follows: active = hit-call score of the fitted dose curve at least 0.9, where 1 is the maximum; inconclusive = response in the unintended direction; inactive = score below 0.9.

THRB (gene 7068), sequence (P10828 whole entry, looked up): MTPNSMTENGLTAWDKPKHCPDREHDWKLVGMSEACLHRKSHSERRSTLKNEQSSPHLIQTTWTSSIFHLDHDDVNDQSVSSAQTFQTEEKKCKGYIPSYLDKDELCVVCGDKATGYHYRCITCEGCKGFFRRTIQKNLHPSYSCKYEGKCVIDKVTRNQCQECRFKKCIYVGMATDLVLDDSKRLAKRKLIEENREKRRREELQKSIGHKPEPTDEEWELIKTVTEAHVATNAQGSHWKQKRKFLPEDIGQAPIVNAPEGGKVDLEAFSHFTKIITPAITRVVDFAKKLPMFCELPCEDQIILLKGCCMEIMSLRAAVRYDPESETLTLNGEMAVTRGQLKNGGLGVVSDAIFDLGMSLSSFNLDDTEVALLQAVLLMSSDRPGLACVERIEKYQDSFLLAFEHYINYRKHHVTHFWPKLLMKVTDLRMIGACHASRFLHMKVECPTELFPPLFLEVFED

This assay deals with THRB (gene 7068) (UniProt P10828). The experiment in a line: TOX21_TRB_COA_Antagonist_Followup_ratio: Tox21 Thyroid Hormone Receptor beta Antagonism through Coactivator Recruitment Follow-Up Assay, Ratio (AID 2283967). From the text:
TOX21_TRb_COA_Antagonist_Followup is a secondary assay for specificity for the TOX21_TR_GH3_LUC_Agonist assay. The LanthaScreen TR-FRET TR coactivator assay kits were used to determine TR activity in a cell-free functional assay. A time-resolved fluorescence resonance energy transfer (TR-FRET) signal was indicative of coactivator (SRC-2) recruitment.TOX21_TRB_COA_Antagonist_Followup_ratio is assay component calculated in the TOX21_TRB_COA_Antagonist_Followup assay. The TR-FRET ratio of acceptor emission (ch2) to donor emission (ch1) is indicative of the resonance energy transfer to the fluorescein tag on the coactivator peptide following recruitment to the receptor.Data from the assay component TOX21_TRB_COA_Antagonist_Followup_ratio was analyzed into 1 assay endpoint. This assay endpoint, TOX21_TRB_COA_Antagonist_Followup_ratio, was analyzed in the positive analysis fitting direction relative to DMSO as the negative control and baseline of activity. Using a type of inducible reporter, loss-of-signal activity can be used to understand changes in the reporter gene as they relate to the gene THRB. Furthermore, this assay endpoint can be referred to as a primary readout, because this assay has produced multiple assay endpoints and this ratio serves a reporter gene function to understand target activity. To generalize the intended target to other relatable targets, this assay endpoint is annotated to the nuclear receptor intended target family, where the subfamily is non-steroidal.
Cell Media Required: Growth (90% DMEM/F-12, 10% Fetal Bovine Calf Serum, 100U/ml Penicillin, 100 ug/ml Streptomycin), Assay (10ng/mL sodium selenite, 10 ug/mL humanapo-transferrin, 10 uM ethanolamine, 10 ug/mL insulin, 500 ug/mL bovine serum albumin (BSA))Assay Protocol: 4 uL mixture of the receptor LBDs expressed as glutathione S-transferase (GST) fusion proteins (2.5 nM for TRa and 5.0 nM for TRb) and BSA (0.10%; Sigma-Aldrich) were incubated with 23 nL of control or test compound. A time-resolved fluorescence resonance energy transfer(TR-FRET) signal was indicative of coactivator recruitment using a 2 uL mixture of fluoresce in-labeled SRC-2 peptide (200 nM) and terbium-labeled anti-GST antibody (2nM), which transferred resonance energy to the fluorescein tag on the coactivator peptide following recruitment to the receptor. Fluorescence emission ratios (520:495 nm) were collected by an Envision plate reader (excitation at 340 nm and emissions at 495 and 520 nm), and the measured values were normalized to 0% activity using DMSO-only wells and 100 activity using T3 control wells.
For the molecule `CC(=O)[C@H]1CC[C@H]2[C@@H]3C=CC4=CC(=O)CC[C@@]4(C)[C@@H]3CC[C@]12C`, the outcome was inactive.
Regarding `O=c1[nH]c(=O)n([C@H]2C[C@H](O)[C@@H](CO)O2)cc1F`, the result was inactive.
On to `CCCOc1ccc2nc(NC(=O)OC)sc2c1`, for which the result was inactive.
Consider `COc1ccc2nc(NC(=O)Nc3ccccc3)sc2c1`, for which the result was inactive.
For orientation: AC50 means the concentration at which the activity in the assay is half-maximal. Regarding `O=[Se](O)O`, the AC50 was 31.7 µM (active).
Regarding `Cc1nc2ccccc2n1Cc1ccc(Cl)cc1`, the outcome was inactive.
For `CCCCCOc1ccc(C2SC(=O)NC2=O)cc1OCC` (stereo not drawn), the AC50 was 10.8 µM (active).
For `CO[C@H]1C[C@@H]2CC[C@@H](C)[C@@](O)(O2)C(=O)C(=O)N2CCCC[C@H]2C(=O)O[C@H]([C@H](C)C[C@@H]2CC[C@@H](O)[C@H](OC)C2)CC(=O)[C@H](C)/C=C(\C)[C@@H](O)[C@@H](OC)C(=O)[C@H](C)C[C@H](C)\C=C/C=C/C=C/1C`, the result was inactive.
For `Cc1nc(-c2ccc(OCC(C)C)c(C#N)c2)sc1C(=O)O`, the result was inactive.
Same read-out and setting: in the case of `O=C(CCCCCCC(=O)Nc1ccccc1)NO` it was “inactive”; in that of `CC(C)N=C(N)/N=C(\N)Nc1ccc(Cl)cc1`, “inactive”; in that of `CCCC(=O)O[C@]1(C(=O)CCl)[C@@H](C)C[C@H]2[C@@H]3CCC4=CC(=O)C=C[C@]4(C)[C@@]3(F)C(=O)C[C@@]21C`, “inactive”.
Take `C#CCC(Cc1cnc2nc(N)nc(N)c2n1)c1ccc(C(=O)N[C@@H](CCC(=O)O)C(=O)O)cc1` (stereo partly drawn): the result was inactive.
On the same count and under the same terms, the entry for `O=C1C(=O)c2ncccc2-c2cccnc21` is “inactive”; for `CCCCCCNC(=O)n1cc(F)c(=O)[nH]c1=O` it is “inactive”; for `CC(C)n1c(/C=C/[C@@H](O)C[C@@H](O)CC(=O)O)c(-c2ccc(F)cc2)c2ccccc21` it is “inactive”.
Regarding `COC(=O)Nc1nc2ccc(Sc3ccccc3)cc2[nH]1`, the result was inactive.
Regarding `O=C(O)c1cccc(-c2noc(-c3ccccc3F)n2)c1`, the result was inactive.
Turning to `CCc1cc(Cl)c(OC)c(C(=O)NC[C@@H]2CCCN2CC)c1O`, the result was inactive.
On to `NC(N)=NCc1cccc(I)c1`, for which the outcome was inactive.
The same measure, in the same setting: the entry for `Cc1c(Nc2ncccc2C(=O)O)cccc1C(F)(F)F` is “inactive”; for `Nc1c2ccccc2nc2ccccc12` it is “inactive”; for `CC1(C)N=C(N)N=C(N)N1c1ccc(Cl)cc1` it is “inactive”.
On the same count and under the same terms, in the case of `COc1cc([C@@H]2c3cc4c(cc3[C@H](O)[C@H]3COC(=O)[C@H]23)OCO4)cc(OC)c1OC` it was “inactive”; in that of `CC[C@@]1(O)C[C@@H]2CN(CCc3c([nH]c4ccccc34)[C@@](C(=O)OC)(c3cc4c(cc3OC)N(C)[C@H]3[C@@](O)(C(=O)OC)[C@H](OC(C)=O)[C@]5(CC)C=CCN6CC[C@]43[C@@H]65)C2)C1`, “inactive”.
The same measure, in the same setting: the entry for `Cc1cc(Nc2ccccc2C(=O)O)ccc1Cl` is “inactive”; for `CO[C@H]1C[C@@H]2CC[C@@H](C)[C@@](O)(O2)C(=O)C(=O)N2CCCC[C@H]2C(=O)O[C@H]([C@H](C)C[C@@H]2CC[C@@H](OCCO)[C@H](OC)C2)CC(=O)[C@H](C)/C=C(\C)[C@@H](O)[C@@H](OC)C(=O)[C@H](C)C[C@H](C)\C=C/C=C/C=C/1C` it is “inactive”.
With `O=C(CCCCCCCCC#CI)Oc1ccccc1`, the outcome was inactive.
Same read-out and setting: the entry for `Brc1cc(Oc2cc(Br)c(Br)c(Br)c2Br)c(Br)c(Br)c1Br` is “inactive”.
On to `CC(C)=CCC1=C(O)c2ccccc2C(=O)C1=O`, for which the AC50 was 31.3 µM (active).
In the case of `CC(C(=O)O)c1ccc(N2Cc3ccccc3C2=O)cc1` (stereo not drawn), the outcome was inactive.
For `C[C@@H]1C[C@H]2[C@@H]3CCC4=CC(=O)C=C[C@]4(C)[C@@]3(Cl)[C@@H](O)C[C@]2(C)[C@@]1(OC(=O)c1ccco1)C(=O)CCl`, the result was inactive.
Take `CC(=O)Nc1ccn(C2COC(COC(=O)c3ccccc3)O2)c(=O)n1` (stereo not drawn): the outcome was inactive.
